Laboratory results taken from PubChem BioAssay.
Unmarked numbers belong to inactive results. Active and inactive are the calls of the source.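 How the source made its calls: active means thallium flux through the channel raised or lowered by more than 3 SD from vehicle-only wells, actives on both sides; inactive means the rest.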

These compounds were tested on F380Y/beta1 (assay: BK channel mutant inhibitors and activators – cell-based, U2OS BacMam, thallium flux, beta subunits, selectivity assay, profiling panel (AID 1259406;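 further: initial slope of Thallos dye fluorescence rise after thallium is added; log ratio against the mean of 0.3% DMSO vehicle wells on the same plate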)). Conditions: U2OS BacMam BK variants, at 30 µM.

SMILES | log fold change Tl+ flux
O=[N+]([O-])c1ccc(N2CCSCC2)cc1O | -0.0279
O=S(=O)(Nc1cc(Cl)c(-n2cccc2)cc1Oc1ccc(Cl)cc1)c1ccc(Cl)cc1 | -0.0223
COc1cccc(C(=O)Nc2cc(F)c(Br)cc2F)c1 | -0.0212
CCCn1c(=O)c(Br)cn(-c2ccccc2C)c1=O | -0.0448
Cc1cc(C(=O)N2CCN(c3ncccc3C#N)CC2)no1 | 0.00841
FC(F)(F)c1ccc(-c2csc(C3(c4ccc(Cl)cc4Cl)CC3)n2)cc1 | 0.000911
CCOC(=O)c1c[nH]n2c(=O)c3c(nc12)CCC3 | 0.0491
CN(C)C=Nc1cc(Cl)c(-n2cccc2)cc1Oc1ccc(Cl)cc1 | 0.0128
Cc1cc2c(NC(=O)c3ccccc3C(=O)O)cccc2nn1 | 0.714 (active)
O=c1n(-c2ccccc2)c(=O)n2n1C1CCC2C1 | -0.0272
NC(Cc1ccc(OCc2ncc(C(F)(F)F)cc2Cl)cc1)=NOC(=O)c1ccccc1 | -0.00621
Cc1cc2c(cc1C)CSC(c1ccco1)SC2 | 0.0185
Cn1c(C(=O)O)ccc1S(=O)(=O)N(Cc1ccccc1)Cc1ccccc1 | 0.205 (active)
CCOC(=O)Cn1c(-c2c(Cl)cccc2Cl)noc1=O | -0.00728
COC(=O)C(C#N)=C1NC(C)=NC(SC)=C1C#N | 0.03
CS(=O)(=O)NNc1c(Cl)cc(Cl)cc1Cl | -0.000501
Cc1cnc(N)c(C)n1 | 0.0374
CC12CCC(c3c1nn(-c1ccccc1)c3C(F)(F)F)C2(C)C (stereo not given) | 0.00752
N#CC(NCc1ccccc1Cl)=C(C#N)NCc1c(F)cccc1Cl | -0.0209
O=S(=O)(NCc1ccc2c(c1)CCO2)c1cccs1 | -0.0222

SMILES | log fold change Tl+ flux
Cc1ccc(S(=O)(=O)NC(=O)NCc2csc3ccc(Cl)cc23)cc1 | 0.65 (active)
CCSc1ccc(-c2noc(C(C)(C)C)n2)cn1 | 0.0323
O=C(Nc1c(S(=O)(=O)c2ccccc2)csc1Br)c1ccccc1Cl | 0.0138
O=C(O)CCSc1ccc2ccccc2c1 | 0.0347
Cc1ccc(S(=O)(=O)Oc2c(Cc3ccccc3)c(=O)n(C)c3ccccc23)cc1 | -0.00429
O=C1CCC(=O)N1c1ccc(S(=O)(=O)NCCCN2CCN(Cc3ccccc3)CC2)cc1 | 0.0192
CN1c2ccsc2C(=O)C(=NNc2cccc(C(F)(F)F)c2)S1(=O)=O | 0.00552
Cc1cc(NS(=O)(=O)c2ccc(NC(=O)c3nccnc3C(=O)O)cc2)no1 | 0.00855
Clc1ccc(-c2cnc(-c3ccc(Cl)cc3)o2)cc1 | -0.0226
Cn1c(SCCS(=O)(=O)c2ccc(OC(F)(F)F)cc2)nnc1C(F)(F)F | -0.00843
N#CC1=C(Nc2ccccc2Cl)SC(c2ccncc2)NC1=O (stereo not given) | 0.0482
COC(=O)c1c(S(=O)(=O)N2CCOCC2)c(C)n(C)c1C | 0.0187
Cc1ccc(-c2nc(N=CNOC(=O)c3ccc([N+](=O)[O-])cc3)sc2C)cc1Cl | 0.126 (active)
CCCCCCCCCCCCSC(=S)Nc1ccc(Br)c(C)c1 | -0.00527
O=[N+]([O-])c1cnc(Sc2nccc(-c3cccnc3)n2)s1 | 0.0246
COc1ccc(Oc2ccc([N+](=O)[O-])cc2C2=NC(=CN(C)C)C(=O)O2)cc1 | -0.0257
Cc1c(Br)sc2sc(-c3ccnc(SCc4ccccc4)n3)c(C)c12 | -0.0227
NC1(C(=O)O)CCSCC1 | 0.00895
COc1ccc2c(OC(C)=O)coc2c1 | -0.0482
CC1(C)CC(=O)C=C(NCCCCCCCCNC2=CC(=O)CC(C)(C)C2)C1 | 0.0262

Each compound was assayed on F380Y/beta2Delta in the same assay as above. Conditions: U2OS BacMam BK variants, at 30 µM.

SMILES | log fold change Tl+ flux
O=[N+]([O-])c1ccc(N2CCSCC2)cc1O | -0.0262
O=S(=O)(Nc1cc(Cl)c(-n2cccc2)cc1Oc1ccc(Cl)cc1)c1ccc(Cl)cc1 | 0.00907
COc1cccc(C(=O)Nc2cc(F)c(Br)cc2F)c1 | -0.00467
CCCn1c(=O)c(Br)cn(-c2ccccc2C)c1=O | -0.0565
Cc1cc(C(=O)N2CCN(c3ncccc3C#N)CC2)no1 | -0.0191
FC(F)(F)c1ccc(-c2csc(C3(c4ccc(Cl)cc4Cl)CC3)n2)cc1 | 0.0443
CCOC(=O)c1c[nH]n2c(=O)c3c(nc12)CCC3 | 0.00798
CN(C)C=Nc1cc(Cl)c(-n2cccc2)cc1Oc1ccc(Cl)cc1 | -0.0305
Cc1cc2c(NC(=O)c3ccccc3C(=O)O)cccc2nn1 | -0.0393
O=c1n(-c2ccccc2)c(=O)n2n1C1CCC2C1 | -0.00637
NC(Cc1ccc(OCc2ncc(C(F)(F)F)cc2Cl)cc1)=NOC(=O)c1ccccc1 | 0.00968
Cc1cc2c(cc1C)CSC(c1ccco1)SC2 | 0.0283
Cn1c(C(=O)O)ccc1S(=O)(=O)N(Cc1ccccc1)Cc1ccccc1 | 0.0498
CCOC(=O)Cn1c(-c2c(Cl)cccc2Cl)noc1=O | -0.0091
COC(=O)C(C#N)=C1NC(C)=NC(SC)=C1C#N | -0.00376
CS(=O)(=O)NNc1c(Cl)cc(Cl)cc1Cl | -0.00312
Cc1cnc(N)c(C)n1 | 0.0872
CC12CCC(c3c1nn(-c1ccccc1)c3C(F)(F)F)C2(C)C (stereo not given) | 0.00374
N#CC(NCc1ccccc1Cl)=C(C#N)NCc1c(F)cccc1Cl | -0.0204
O=S(=O)(NCc1ccc2c(c1)CCO2)c1cccs1 | -0.0113

SMILES | log fold change Tl+ flux
Cc1ccc(S(=O)(=O)NC(=O)NCc2csc3ccc(Cl)cc23)cc1 | 0.241 (active)
CCSc1ccc(-c2noc(C(C)(C)C)n2)cn1 | -0.00176
O=C(Nc1c(S(=O)(=O)c2ccccc2)csc1Br)c1ccccc1Cl | -0.0509
O=C(O)CCSc1ccc2ccccc2c1 | -0.0447
Cc1ccc(S(=O)(=O)Oc2c(Cc3ccccc3)c(=O)n(C)c3ccccc23)cc1 | -0.0297
O=C1CCC(=O)N1c1ccc(S(=O)(=O)NCCCN2CCN(Cc3ccccc3)CC2)cc1 | -0.00712
CN1c2ccsc2C(=O)C(=NNc2cccc(C(F)(F)F)c2)S1(=O)=O | 0.00348
Cc1cc(NS(=O)(=O)c2ccc(NC(=O)c3nccnc3C(=O)O)cc2)no1 | -0.054
Clc1ccc(-c2cnc(-c3ccc(Cl)cc3)o2)cc1 | 0.0345
Cn1c(SCCS(=O)(=O)c2ccc(OC(F)(F)F)cc2)nnc1C(F)(F)F | -0.0119
N#CC1=C(Nc2ccccc2Cl)SC(c2ccncc2)NC1=O (stereo not given) | 0.0198
COC(=O)c1c(S(=O)(=O)N2CCOCC2)c(C)n(C)c1C | -0.00469
Cc1ccc(-c2nc(N=CNOC(=O)c3ccc([N+](=O)[O-])cc3)sc2C)cc1Cl | 0.0425
CCCCCCCCCCCCSC(=S)Nc1ccc(Br)c(C)c1 | -0.0326
O=[N+]([O-])c1cnc(Sc2nccc(-c3cccnc3)n2)s1 | -0.0191
COc1ccc(Oc2ccc([N+](=O)[O-])cc2C2=NC(=CN(C)C)C(=O)O2)cc1 | -0.0604
Cc1c(Br)sc2sc(-c3ccnc(SCc4ccccc4)n3)c(C)c12 | -0.00739
NC1(C(=O)O)CCSCC1 | -0.0146
COc1ccc2c(OC(C)=O)coc2c1 | -0.00847
CC1(C)CC(=O)C=C(NCCCCCCCCNC2=CC(=O)CC(C)(C)C2)C1 | 0.0043
